# Reference: PubChem BioAssay (NCATS)
# Results filed as inconclusive are left out. Activity calls are given as the source filed them. The call rests on the fitted dose curve; in most records, active means well fitted inhibition curve with a large enough effect; inconclusive means small, poorly fitted or top-dose-only effect; inactive means flat fitted curve, though single readings scatter.
# System: CRL-7250
# Assay: qHTS assay to identify novel small-molecules to repurpose for Merkel cell carcinoma treatment (AID 1296009); further: nearly all actives have a fitted effect of over 60% in size
# Settings: MCC and control cell lines, CellTiter-Glo viability, 72 h; series mostly up to 92 µM; activity change, negative = cytotoxicity: at the top concentration
# How it was run: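 Dose-response viability screen; 72 hr exposure at 37 degree celsius; CellTiter-Glo added, 10 min room temperature, luminescence read; RLUs scaled between no-cell and DMSO wells.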
row,Structure (SMILES),outcome
1,C=C(C)[C@@H]1CC[C@](C)(O)[C@@H](OC(=O)c2ccccc2)C1,inactive
2,CC1=C(C)C(=O)OC(C(C)C2CCC3C4C5OC5C5(O)CC(OC6OC(CO)C(OC7OC(C)C(O)C(O)C7O)C(O)C6O)CC(O)C5(C)C4CCC23C)C1 (configuration not stated),inactive [at 17.4 µM]
3,CC1(C)O[C@@]2(C)CC[C@@H]1C[C@@H]2OC1OC(CO)C(O)C(O)C1O (some centres not stated),inactive
4,CC(=C\C(C)O)/C=C(\C)C(=O)CC1CC(CC(N)=O)CC(=O)O1 (configuration not stated),inactive
5,N#CC(c1ccnc(OCc2ccc(CN3CCOCC3)cc2)n1)c1nc2ccccc2s1 (configuration not stated),inactive
6,C=CC1(C)CC2CCC3C(C)(C(=O)O)CCCC3(C)C2=CC1=O (configuration not stated),inactive
7,COc1cc2c(cc1O)CC(O)(CO)C(CO)C2c1ccc(OC2OC(CO)C(O)C(O)C2O)c(OC)c1 (configuration not stated),inactive [at 17.4 µM]
